Rows were chosen to be rich in hits. Some 3.3% of all compounds tested hit in one or more screens of this group.
Mcl1 Noxa PPI: disrupts binding of human Mcl-1 to Noxa peptide | TR-FRET Mcl-1/Noxa peptide binding, 2 h | inhibition, % at 21.7 µM | 1.5% of 220,000 active | AID 1022;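 active = compounds that cut the protein-peptide binding signal by more than 50% relative to plate controls in a single-dose test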;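 also: His-tagged Mcl-1 with rhodamine Noxa BH3 peptide and terbium anti-His antibody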
Mcl1 Bid PPI: disrupts binding of human Mcl-1 to Bid peptide; TR-FRET Mcl-1/Bid-Dy647 peptide binding, 1536-well; inhibition, % at 21.7 µM; 0.97% of 220,000 active; AID 1021;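 active = compounds that cut the binding signal by more than half at the single screening dose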;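 also: His-tagged Mcl-1 with europium anti-His antibody binding Bid BH3 peptide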
Mcl-1 Bim block: human Bim-Mcl-1 interaction inhibition; Bead-based flow cytometry, Bim peptide-Mcl-1 binding; 0.1% of 190,000 active; inhibition, % at 10 µM; AID 1009; in the data active = inhibition above about 40%
14-3-3 Bad inh: disrupts binding of bovine 14-3-3 zeta to phospho-Bad peptide | inhibition, % at 21.7 µM | TR-FRET 14-3-3zeta/Dy647-pBad peptide displacement, 1 h | 0.71% of 220,000 active | AID 781 | P63103;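 active = inhibition above about 70%, limit read from the data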
Target sequence (P63103 whole entry, looked up): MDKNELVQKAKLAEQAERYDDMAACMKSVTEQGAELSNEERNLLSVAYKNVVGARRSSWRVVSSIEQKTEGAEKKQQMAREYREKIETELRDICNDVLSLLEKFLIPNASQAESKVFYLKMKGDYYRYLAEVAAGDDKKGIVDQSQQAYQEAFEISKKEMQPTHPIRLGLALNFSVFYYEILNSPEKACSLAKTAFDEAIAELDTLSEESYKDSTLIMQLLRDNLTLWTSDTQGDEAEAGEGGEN
NCF1 inh: blocks human p47phox regulatory protein of NADPH oxidases; p47phox/p22phox peptide binding, fluorescence polarization, 2 h; inhibition, % at 24.7 µM; 0.53% of 220,000 active
Target sequence (P14598 whole entry, looked up): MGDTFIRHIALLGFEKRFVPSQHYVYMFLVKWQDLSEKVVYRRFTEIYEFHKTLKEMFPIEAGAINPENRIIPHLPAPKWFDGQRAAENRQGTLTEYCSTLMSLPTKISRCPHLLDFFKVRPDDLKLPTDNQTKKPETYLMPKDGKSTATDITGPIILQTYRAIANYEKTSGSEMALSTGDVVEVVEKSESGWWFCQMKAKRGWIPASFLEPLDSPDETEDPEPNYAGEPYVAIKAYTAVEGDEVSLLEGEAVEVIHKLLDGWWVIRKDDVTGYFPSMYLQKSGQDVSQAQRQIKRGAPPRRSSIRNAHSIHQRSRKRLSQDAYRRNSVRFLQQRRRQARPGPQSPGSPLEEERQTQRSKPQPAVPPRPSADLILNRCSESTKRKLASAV
eIF4E-4G inh: inhibitors of eIF4E and eIF4G interaction in translation initiation; inhibition, % at 21.7 µM; TR-FRET eIF4E-eIF4GI(517-606) binding, 2 h; 0.37% of 220,000 active
Large screens that a line does not name were inactive; ! = not active in a repeat; [ ] = dose if it differs, or a comment.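 The calls were made as follows, unless noted: active = inhibition above about 30% (limit read from the data); inactive = the rest.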

CCOC(=O)c1cc(-c2ccco2)nc2c1c(C)nn2-c1cccc(Cl)c1	Mcl1 Noxa PPI 78
Cc1cc(C)nc(/N=C(\N)N2CCc3ccccc32)n1	Mcl-1 Bim block 49
CC1CCC2(CC1)NC(=O)N(Cc1cc(=O)n3ccsc3n1)C2=O (centres undefined)	none (no result: Mcl-1 Bim block)
NC1=NC(c2ccc(F)cc2)n2c(nc3ccccc32)N1 (centres undefined)	none
CCCCn1nc(NC(=O)c2cccs2)c2cc3cc(OC)ccc3nc21	none (no result: Mcl1 Noxa PPI, Mcl1 Bid PPI, 14-3-3 Bad inh, NCF1 inh, eIF4E-4G inh)
CC1(c2ccccc2)CC(C)(C)n2c(O)c(C3=NC(=S)NC3=O)c3cccc1c32 (centres undefined)	Mcl1 Noxa PPI 60 (no result: Mcl-1 Bim block)
COc1ccc(C2C=C(c3ccc(F)cc3)NC(=S)N2)cc1OC (centres undefined)	none
COC(=O)[C@@H]1CC[C@H](C)[C@@H](c2ccc(C)cc2)N1C(=O)c1ccc(/C=N/OCC[C@@H]2C=C[C@H](OC(C)=O)[C@@H](COC(C)=O)O2)cc1	none
CCn1c(SCC(=O)n2c(C)c(C)c3ccccc32)nnc1-c1ccco1	Mcl1 Bid PPI 54
COc1ccc2nc(NC(=S)N(C)C)sc2c1	eIF4E-4G inh 41[fluorescence artefact?]
CCOC(=O)NC(CC(=O)O)c1ccc(OC)c(OC)c1 (centres undefined)	NCF1 inh 68.0
CCn1c(=O)c(C(=O)NCCNCCO)c(O)c2ccccc21	Mcl1 Bid PPI 52 (no result: 14-3-3 Bad inh, eIF4E-4G inh)
COc1ccc(-c2nc(=S)c3c([nH]2)Oc2ccc(C)cc2C3)cc1O	Mcl1 Noxa PPI 66
O=C(Oc1cccc2c(=O)[nH]ccc12)c1ccccc1	14-3-3 Bad inh 78.1
Nc1nc(SCC(=O)Nc2ccccc2)nc2nc3c(cc12)CCCC3	none
Cc1ccc(N=Nc2c(N)[nH]n3c(=O)cc(-c4ccccc4)nc23)cc1	Mcl1 Noxa PPI 81, Mcl1 Bid PPI 76
COc1ccccc1N(C)S(=O)(=O)c1ccc(C(=O)OCC(N)=O)cc1	Mcl-1 Bim block 44
CCOC(=O)CCC(=O)Nc1ccc(S(=O)(=O)N2CCCC2)cc1	none
CCO[C@H]1OC(C(=O)N2CCN(C)CC2)=C[C@@H](c2ccc(Br)cc2)[C@@H]1CCCO	none
CCN1/C(=C2\OC(=S)N(C)C2=O)C=Cc2ccccc21	none
O=C(NC(=S)Nc1ccc2oc(-c3ccncc3)nc2c1)c1ccccc1F	14-3-3 Bad inh 73
CCOC(=O)C1CCCN(C(=O)CSCc2ccccc2)C1 (centres undefined)	14-3-3 Bad inh 84
Nc1nnc(SCC(=O)c2ccc3ccccc3c2)s1	NCF1 inh 92
COc1cc(/C=N/Nc2ccccc2C(F)(F)F)ccc1O	none
COC(=O)CCN(C(=O)c1cccc(OC(C)=O)c1)c1ccccn1	Mcl1 Bid PPI 52
CN(C)S(=O)(=O)c1cccc(NC(=S)N/N=C/c2ccc(O)c(O)c2O)c1	Mcl1 Noxa PPI 107.7, eIF4E-4G inh 42.4 (no result: Mcl-1 Bim block)
COc1ccc2nc(NC(=O)c3sc4nc(C)cc(C)c4c3N)sc2c1	Mcl1 Noxa PPI 53 (no result: Mcl-1 Bim block)
Cc1noc(C)c1COc1ccc(C(=O)OCC(=O)NCCN2C(=O)CSC2=O)cc1	none
COCCn1nnnc1C(C(C)C)N1CCC(Cc2ccccc2)CC1 (centres undefined)	14-3-3 Bad inh 83.9
CN=c1scc(-c2ccccc2F)n1/N=C/c1ccc(O)c(O)c1O	Mcl1 Noxa PPI 57.6
CCOC(=O)c1csc(NC(=O)CSc2nnnn2-c2ccc(OC)cc2)n1	none
CCOC(=O)C1CCCN(c2c(N3CCN(C)CC3)c(=O)c2=O)C1 (centres undefined)	none
COc1cc(NC(=O)c2noc3c2CCC3)c(OC)cc1Cl	Mcl1 Noxa PPI 63
Cn1c(=O)c(=O)n(C)c2cc(S(=O)(=O)NCCOc3ccccc3Cl)ccc21	none
CCOC(=O)c1nnsc1N	none (no result: Mcl-1 Bim block)
O=C(Nc1ccccc1-c1ccccc1)c1cccc([N+](=O)[O-])c1	none
CCOC(=O)C1=C(Nc2ccc(Cl)cc2)OCC1=O	none (no result: Mcl-1 Bim block)
CCOC(=O)c1cc(-c2ccco2)nc2c1c(C)nn2CCC#N	none
CC(C)(C)NC(=O)COc1ccc(CNn2nnnc2N)cc1	NCF1 inh 56
COc1cc(/C=C2/SC(=S)NC2=O)ccc1OS(=O)(=O)c1ccc(C)cc1	Mcl1 Noxa PPI 98, Mcl1 Bid PPI 82
O=C(CN1C(=O)C2CC=CCC2C1=O)Nc1nc2ccccc2s1 (centres undefined)	none
Cc1ccccc1OCc1nnc(SCC(=O)NCc2ccco2)n1C	NCF1 inh active
CCN(CC)S(=O)(=O)c1ccc(NC(=O)C2CCCN(C(=O)c3ccc(Cl)cc3)C2)cc1 (centres undefined)	none
CC(=O)N1C(=O)C2(C(C#N)=C(N)Oc3n[nH]c(-c4ccccn4)c32)c2ccccc21 (centres undefined)	NCF1 inh 151
COc1ccc(O)c(C(=O)c2coc(=N)c(C(=O)Nc3ccc(SC(F)F)cc3)c2)c1	none
O=S(=O)(c1ccc(Cl)cc1)N1CCC(N2CCOCC2)CC1	14-3-3 Bad inh 80
CCN(CC)S(=O)(=O)c1cccc(C(=O)N/N=C/c2ccc(O)c(O)c2O)c1	Mcl1 Noxa PPI 94.5, Mcl-1 Bim block 44.0
Cc1ccc(Nc2nnc(SC3CCOC3=O)s2)c(C)c1 (centres undefined)	14-3-3 Bad inh 80
Cc1c(Cl)cccc1NS(=O)(=O)c1ccc2c(c1)C1C=CCC1C(c1ccc(C(=O)O)cc1)N2 (centres undefined)	Mcl1 Noxa PPI 103, Mcl1 Bid PPI 100, 14-3-3 Bad inh 91, eIF4E-4G inh 50
O=C(O)c1ccc(-c2ccccc2)[nH]c1=O	none (no result: Mcl-1 Bim block)
CC1CCN(Cc2c(O)ccc3c(=O)c(-c4nc5ccccc5s4)c(N)oc23)CC1	Mcl1 Noxa PPI 52.8
CCCCC1C(=O)N(c2ccccc2)N(c2ccccc2)C1=O	Mcl1 Bid PPI 56
CCOc1ccc(Br)cc1CN(CC)CC	none (no result: Mcl-1 Bim block)
CCN1CCN(c2cc(SC(C)C)nc(-c3ccc(OC)cc3)n2)CC1	14-3-3 Bad inh 71[fluorescence artefact?]
CCCCC1=CC2=CC(=O)C(C)(OC(=O)c3cnc4ccccc4n3)C(=O)C2=CO1 (centres undefined)	Mcl1 Noxa PPI 62 (no result: Mcl-1 Bim block)
O=C(O)c1ccc(CS(=O)(=O)Cc2ccccc2F)o1	Mcl1 Bid PPI 92
COC(=O)c1ccc(Oc2nc(Nc3ccccc3)nc(N(C)C)n2)cc1	none
Cn1cc([N+](=O)[O-])c(C(=O)N(Cc2ccccc2)Cc2ccccc2)n1	none
COc1ccc2c(c1)c(=O)oc1cc(OCC(=O)N3CCC(C)CC3)ccc12	none
O=C(Nc1nc(-c2ccccc2)cs1)C1CCCCN1S(=O)(=O)c1ccc(Cl)cc1 (centres undefined)	none
Cc1ccc(C(c2c(C)n(C)n(-c3ccccc3)c2=O)c2c(C)n(C)n(-c3ccccc3)c2=O)s1	none
CC(C)(C)C(=O)Nc1nc(C2CCCN2S(=O)(=O)c2ccc(Cl)cc2)cs1 (centres undefined)	14-3-3 Bad inh 71
CC(C)(C)C1CCC(=NNC(=O)C(=O)NCc2ccco2)CC1 (centres undefined)	none
Cc1ccccc1-n1c(C)nnc1SCC(=O)NC1CCCc2ccccc21 (centres undefined)	14-3-3 Bad inh 92.3[fluorescence artefact?]
CCCC(c1nnnn1C1CCCCC1)N1CCN(C2CCCC2)CC1 (centres undefined)	Mcl1 Bid PPI 51
CSc1c(C#N)c(N)nc2sc(C(=O)c3ccc(Cl)c(Cl)c3)c(N)c12	Mcl1 Bid PPI 52 (no result: Mcl-1 Bim block)
COc1ccc(C(=O)N2CCN(Cc3cc(OC)c(O)c(OC)c3)CC2)cc1OC	Mcl1 Bid PPI 58
CCOC(=O)c1cc(-c2ccccc2)sc1NC(=O)COC(=O)c1cccc(S(N)(=O)=O)c1	14-3-3 Bad inh 73
Cc1ccc2c(c1C)NC(C(=O)O)C1CC=CC21 (centres undefined)	Mcl1 Noxa PPI 99.0, Mcl1 Bid PPI 96.4, eIF4E-4G inh 60.8!
CCCC(c1nnnn1C(C)(C)CC)N1CCN(C2CCCC2)CC1 (centres undefined)	14-3-3 Bad inh 73
